A short description of test [1]: STAT3 reporter inhibitors, retest of hits, confirmation, U3A cells, luciferase, luminescence (AID 1265;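 active means inhibition above the hit cutoff computed for the primary STAT3 screen, cut at about 44% in these data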;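 further: 0% = IL-6 plus DMSO and 100% = IL-6 plus nifuroxazide control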). Particulars: IL-6 STAT3 luciferase reporter, at 5.7 µM, active compounds read high, cell line lacks STAT1. For orientation: In a reporter assay the amount or activity of a reporter protein is the signal.
A short description of test [2]: NF-kB reporter inhibitors in human cells, confirmation, counter-screen for STAT3 inhibitor project, cell-based, HEK293T, luciferase, TNF-alpha stimulus (AID 1308).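 Further: 0% = TNF-alpha with DMSO and 100% = TNF-alpha with MG high control.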 To be noted: TNF-alpha induced, at 5.7 µM, active compounds read high. Background: The purpose of a counterscreen is to sort out artefacts and off-target activity.
Test [3] in a line: STAT1 reporter inhibitors, IFN-gamma induced, confirmation, counter-screen for STAT3 inhibitor project, cell-based, NIH 3T3, luciferase luminescence (AID 1317;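 active means inhibition above the mean plus 3 SD of solvent-only control wells, limit set per screening run, cut at about 16% in these data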;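 further: 0% = DMSO with IFN-gamma and 100% = nifuroxazide control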). To be noted: NIH 3T3 STAT1-luciferase reporter, at 5.7 µM, active compounds read high.
For test [4], the target named is Serine protease HTRA1 (Homo sapiens) (UniProt Q92743). In words: HTRA1 protease inhibitors, retest, confirmation, biochemical, fluorescence polarization (AID 540248;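 active means mean inhibition over three repeats above a set limit taken from the earlier primary screen, cut at about 37% in these data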;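 further: 0% = HTRA1 with DMSO and 100% = wells lacking HTRA1; inhibitors block probe binding so polarization drops and inhibition rises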). To be noted: recombinant HTRA1, FP-rhodamine activity-based probe, at 5.96 µM, active compounds read high. For orientation: Fluorescence polarisation rises when a labelled molecule tumbles more slowly, as on binding a larger partner.

A short description of test [5]: STAT1 signaling activators, confirmation, cell-based, HTS, luciferase reporter (AID 1262;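 active means activation above a set limit carried over from the earlier primary STAT1 screen, cut at about 140% in these data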;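 further: simple ratio to median IFN-gamma plus DMSO wells so 0% means no light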). To be noted: NIH 3T3 STAT1-luciferase reporter, IFN-gamma potentiation, luminescence; at 5.7 µM; active compounds read high; 100% = IFN-gamma EC80 alone, no compound.
The nature of test [6]: NF-kB reporter activators, TNF-alpha stimulated, counter-screen for STAT1 activator project, cell-based, HEK293T, luciferase luminescence (AID 1306;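 active means activation above the mean of solvent-only control wells plus 3 SD, set per campaign, cut at about 130% in these data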;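 further: TNF-alpha given at a submaximal dose yielding about 80% of full reporter signal; values are well signal over median control so 100% means no change and 0% no light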). To be noted: at 5.7 µM, active compounds read high, 100% = TNF-alpha with vehicle only.
For test [7], the target named is Signal transducer and activator of transcription 3 (Homo sapiens) (UniProt P40763). In words: STAT3 reporter activation by STAT1 hits, confirmation, counter-screen for STAT1 activator project, U3A cells, luciferase, luminescence (AID 1316;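 active means activation above the solvent-only control well mean plus 3 SD, set per plate batch, cut at about 110% in these data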;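 further: 0% = no luminescence and 100% = median IL-6 plus DMSO wells; higher means more STAT3 reporter activation so hits are non-selective activators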). To be noted: IL-6, luminescence, at 5.7 µM, active compounds read high, 100 = IL-6 alone, no compound effect, cells lack STAT1.
Test [8] deals with DAF-12 nuclear receptor (Heterodera glycines), GAL4-LBD fusion. Briefly: H. glycines DAF-12 receptor agonists, confirmation, cell-based, luminescence, HEK293, GAL4-LBD fusion (AID 743050;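 active means mean activation over triplicate wells above the hit cutoff derived from the earlier primary screen, cut at about 11% in these data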;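 further: 0% = DMSO low control and 100% = 2 mM sodium butyrate high control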). Particulars: HEK293 GAL4-hgDAF12 luciferase reporter, agonist mode; at 6.8 µM; active compounds read high; percent of butyrate response.
Test [9] addresses Oxysterols receptor LXR-beta (Homo sapiens) (UniProt P55055). In words: LXR agonists, Gal4 luciferase reporter, confirmation, counter-screen for hgDAF-12 agonist project, cell-based, luminescence, HEK293, H. glycines campaign (AID 743051;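 active means mean activation of the triplicate above a set limit carried over from the primary screen, none filed active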). Particulars: 24 h, at 6.8 µM, active compounds read high.
In test [10] the target is Neuropeptide Y receptor type 2 (Homo sapiens) (UniProt P49146). Briefly: NPY-Y2 potentiators or agonists, confirmation, cell-based (AID 1539; in the data active means activation above about 33%). Particulars: cell-based NPY-Y2 potentiator/agonist assay; at 3.6 µM; active compounds read high.
Sequence of Neuropeptide Y receptor type 2 (Homo sapiens) (P49146 whole entry, looked up): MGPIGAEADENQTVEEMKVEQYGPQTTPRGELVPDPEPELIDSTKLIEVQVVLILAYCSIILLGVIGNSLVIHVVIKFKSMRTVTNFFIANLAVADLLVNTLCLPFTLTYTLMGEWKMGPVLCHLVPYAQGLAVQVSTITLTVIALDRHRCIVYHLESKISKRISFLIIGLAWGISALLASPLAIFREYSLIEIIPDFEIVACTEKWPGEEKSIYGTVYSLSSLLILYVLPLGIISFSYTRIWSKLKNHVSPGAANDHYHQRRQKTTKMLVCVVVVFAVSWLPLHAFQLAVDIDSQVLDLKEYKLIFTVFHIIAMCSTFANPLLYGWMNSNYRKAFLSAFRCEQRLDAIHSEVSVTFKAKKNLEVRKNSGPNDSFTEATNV
The target in test [11] is Neuropeptide Y receptor type 1 (Homo sapiens) (UniProt P25929). In words: NPY-Y1 potentiators or agonists, counter-screen for NPY-Y2 potentiator project, cell-based, fluorescence (AID 1651; in the data active means activation above about 45%;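 further: cells stimulated with submaximal NPY then isoproterenol with phosphodiesterase inhibitor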). Particulars: Y1 HEK293-CNG cells, membrane potential fluorescence; at 3.6 µM; active compounds read high.
Sequence of Neuropeptide Y receptor type 1 (Homo sapiens) (P25929 whole entry, looked up): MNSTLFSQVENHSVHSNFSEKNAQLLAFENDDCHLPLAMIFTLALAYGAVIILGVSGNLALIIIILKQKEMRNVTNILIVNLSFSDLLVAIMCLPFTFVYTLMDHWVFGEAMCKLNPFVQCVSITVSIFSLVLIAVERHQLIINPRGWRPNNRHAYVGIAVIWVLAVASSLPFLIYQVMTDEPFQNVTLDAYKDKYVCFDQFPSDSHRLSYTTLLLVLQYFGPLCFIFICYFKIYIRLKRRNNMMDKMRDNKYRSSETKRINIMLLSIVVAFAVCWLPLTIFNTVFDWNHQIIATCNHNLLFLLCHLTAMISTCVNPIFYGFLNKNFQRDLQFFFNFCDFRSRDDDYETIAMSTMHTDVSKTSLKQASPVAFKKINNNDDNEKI
Test [12] shares this target. Briefly: NPY-Y1 direct agonists, selectivity assay for NPY-Y2 potentiator project, cell-based, fluorescence (AID 1702;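 active means activation above the mean of DMSO-only control wells plus 3 SD, cut at about 18% in these data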;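 further: cells stimulated with 1 µM isoproterenol plus the PDE inhibitor Ro 20-1724; 0% = isoproterenol with DMSO and no NPY and 100% = 40 nM NPY; Y1 agonists lower the membrane potential dye signal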). To be noted: HEK293 Y1-CNGC, membrane potential fluorescence, agonism; at 3.6 µM; active compounds read high.
Test [13] is described as follows: CNGC cAMP sensor activity inhibitors, counter-screen for NPY-Y2 potentiator project, cell-based, HEK293-CNG parental, membrane potential fluorescence (AID 1703;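 active means inhibition above the control-well mean plus 3 SD of those wells, cut at about 22% in these data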;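 further: 0% = DMSO with isoproterenol and 100% = DMSO without isoproterenol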). To be noted: isoproterenol cAMP, at 3.6 µM, active compounds read high.
The target of test [14] is Neuropeptide Y receptor type 2 (Homo sapiens) (UniProt P49146). In words: NPY-Y2 direct agonists, counter-screen for NPY-Y2 potentiator project, cell-based, fluorescence (AID 1710;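 active means activation above the mean of solvent-only control wells plus 3 SD, cut at about 10% in these data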;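 further: cells stimulated by isoproterenol with no NPY added so direct agonism is tested; 0% = DMSO with isoproterenol alone and 100% = NPY at EC100 plus isoproterenol; agonism lowers probe fluorescence through less cAMP and CNG channel opening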). To be noted: HEK293 Y2/CNGC cells, membrane potential fluorescence, agonist mode; at 3.6 µM; active compounds read high.
Test [15] deals with transactivating tegument protein VP16 (Human herpesvirus 1). In words: VP16 transactivation reporter inhibitors, counter-screen for SRC2 inhibitor project, cell-based, luminescence, single concentration (AID 652007; in the data active means inhibition above about 36%). To be noted: cell-based VP16 transactivation luciferase reporter, at 8.9 µM, active compounds read high.
For test [16], the target named is Nuclear receptor coactivator 2 (Homo sapiens) (UniProt Q15596). In words: SRC2 coactivator transcriptional activity inhibitors, confirmation, cell-based, luminescence, HEK293, triplicate (AID 652008;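 active means mean inhibition above 46.5%, the solvent-only control mean plus 3 SD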;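 further: 0% = DMSO-treated cells and 100% = Gossypol at 36 µM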). To be noted: HEK293 GAL4-SRC2 luciferase reporter, at 8.9 µM, active compounds read high.
The target of test [17] is Platelet-activating factor acetylhydrolase (Homo sapiens) (UniProt Q13093). Briefly: pPAFAH (PLA2G7) enzyme inhibitors, confirmation, biochemical, fluorescence polarization, human (AID 463230;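 active means mean inhibition of the triplicate above the hit cutoff set for the earlier primary screen, cut at about 25% in these data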;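 further: 0% = enzyme with DMSO and 100% = wells lacking pPAFAH enzyme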). Particulars: recombinant pPAFAH, FP-Rh probe fluorescence polarization; at 3.39 µM; active compounds read high.
Sequence of Platelet-activating factor acetylhydrolase (Homo sapiens) (Q13093 whole entry, looked up): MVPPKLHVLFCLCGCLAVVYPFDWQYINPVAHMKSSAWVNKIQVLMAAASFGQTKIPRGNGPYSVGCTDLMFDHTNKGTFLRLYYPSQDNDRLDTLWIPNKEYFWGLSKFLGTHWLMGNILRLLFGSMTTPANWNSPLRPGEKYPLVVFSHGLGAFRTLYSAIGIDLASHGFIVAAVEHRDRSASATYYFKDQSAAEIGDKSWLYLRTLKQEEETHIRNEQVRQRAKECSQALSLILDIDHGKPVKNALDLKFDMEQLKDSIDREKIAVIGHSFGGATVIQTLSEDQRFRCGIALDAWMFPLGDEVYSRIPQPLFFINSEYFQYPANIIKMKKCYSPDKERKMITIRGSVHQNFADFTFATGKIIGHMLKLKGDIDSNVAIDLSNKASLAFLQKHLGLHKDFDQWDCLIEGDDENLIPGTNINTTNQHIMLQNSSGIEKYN
The nature of test [18]: growth loss of phage-infected E. coli expressing H. pylori AddAB, confirmation, AddAB inhibitor project, absorbance, E. coli V3065, T4 phage, triplicate (AID 488942;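 active means mean inhibition above a set limit taken from the earlier primary screen, cut at about 13% in these data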;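 further: higher means less bacterial growth since AddAB block lets phage replicate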). To be noted: OD, at 11.9 µM, active compounds read high, T4 phage with gene 2 nonsense mutations.
A short description of test [19]: growth loss of RecBCD+ E. coli with mutant T4 phage, counter-screen for AddAB inhibitor project, absorbance, V66 E. coli (AID 488955;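 active means mean inhibition above the mean of solvent-only control wells plus 3 SD, cut at about 4% in these data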;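 further: optical density read after an 18 h incubation at 37 °C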). To be noted: OD growth, at 11.9 µM, active compounds read high.
Test [20] in a line: bacterial viability inhibition counter-screen, confirmation, counter-screen for AddAB inhibitor project, absorbance (AID 488956; in the data active means inhibition above about 25%). To be noted: absorbance (AddAB counterscreen), at 11.9 µM, active compounds read high.
Test [21] concerns the target Nuclear receptor coactivator 3 (Homo sapiens) (UniProt Q9Y6Q9). In words: SRC3 coactivator transcriptional activity inhibitors, confirmation, cell-based, luminescence, quadruplicate (AID 588792;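 active means mean inhibition over 43.08%, the solvent-only control mean plus 3 SD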;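 further: 0% = DMSO treated cells and 100% = gossypol at 36 µM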). To be noted: HEK293 GAL4-SRC3 luciferase reporter, at 3.6 µM, active compounds read high.
Test [22] has as its system transactivating tegument protein VP16 (Human herpesvirus 1), Gal4-VP16 luciferase reporter. Briefly: VP16 transactivation inhibitors, counter-screen for SRC3 inhibitor project, cell-based, luminescence, high throughput (AID 588794; in the data active means inhibition above about 30%). Particulars: mammalian cells, VP16-driven luciferase reporter luminescence; at 3.6 µM; active compounds read high.
Test [23] deals with Nuclear receptor coactivator 1 (Homo sapiens) (UniProt Q15788). Briefly: SRC1 coactivator transcriptional activity inhibitors, confirmation, cell-based, luminescence, quadruplicate (AID 588820;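 active means mean inhibition above 46.68%, the untreated control wells mean plus 3 SD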;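 further: 0% = DMSO wells and 100% = gossypol 36 µM treated wells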). Particulars: HEK293 GAL4-SRC1 luciferase reporter, at 3.6 µM, active compounds read high.
Sequence of Nuclear receptor coactivator 1 (Homo sapiens) (Q15788 whole entry, looked up, the tested form may be a part): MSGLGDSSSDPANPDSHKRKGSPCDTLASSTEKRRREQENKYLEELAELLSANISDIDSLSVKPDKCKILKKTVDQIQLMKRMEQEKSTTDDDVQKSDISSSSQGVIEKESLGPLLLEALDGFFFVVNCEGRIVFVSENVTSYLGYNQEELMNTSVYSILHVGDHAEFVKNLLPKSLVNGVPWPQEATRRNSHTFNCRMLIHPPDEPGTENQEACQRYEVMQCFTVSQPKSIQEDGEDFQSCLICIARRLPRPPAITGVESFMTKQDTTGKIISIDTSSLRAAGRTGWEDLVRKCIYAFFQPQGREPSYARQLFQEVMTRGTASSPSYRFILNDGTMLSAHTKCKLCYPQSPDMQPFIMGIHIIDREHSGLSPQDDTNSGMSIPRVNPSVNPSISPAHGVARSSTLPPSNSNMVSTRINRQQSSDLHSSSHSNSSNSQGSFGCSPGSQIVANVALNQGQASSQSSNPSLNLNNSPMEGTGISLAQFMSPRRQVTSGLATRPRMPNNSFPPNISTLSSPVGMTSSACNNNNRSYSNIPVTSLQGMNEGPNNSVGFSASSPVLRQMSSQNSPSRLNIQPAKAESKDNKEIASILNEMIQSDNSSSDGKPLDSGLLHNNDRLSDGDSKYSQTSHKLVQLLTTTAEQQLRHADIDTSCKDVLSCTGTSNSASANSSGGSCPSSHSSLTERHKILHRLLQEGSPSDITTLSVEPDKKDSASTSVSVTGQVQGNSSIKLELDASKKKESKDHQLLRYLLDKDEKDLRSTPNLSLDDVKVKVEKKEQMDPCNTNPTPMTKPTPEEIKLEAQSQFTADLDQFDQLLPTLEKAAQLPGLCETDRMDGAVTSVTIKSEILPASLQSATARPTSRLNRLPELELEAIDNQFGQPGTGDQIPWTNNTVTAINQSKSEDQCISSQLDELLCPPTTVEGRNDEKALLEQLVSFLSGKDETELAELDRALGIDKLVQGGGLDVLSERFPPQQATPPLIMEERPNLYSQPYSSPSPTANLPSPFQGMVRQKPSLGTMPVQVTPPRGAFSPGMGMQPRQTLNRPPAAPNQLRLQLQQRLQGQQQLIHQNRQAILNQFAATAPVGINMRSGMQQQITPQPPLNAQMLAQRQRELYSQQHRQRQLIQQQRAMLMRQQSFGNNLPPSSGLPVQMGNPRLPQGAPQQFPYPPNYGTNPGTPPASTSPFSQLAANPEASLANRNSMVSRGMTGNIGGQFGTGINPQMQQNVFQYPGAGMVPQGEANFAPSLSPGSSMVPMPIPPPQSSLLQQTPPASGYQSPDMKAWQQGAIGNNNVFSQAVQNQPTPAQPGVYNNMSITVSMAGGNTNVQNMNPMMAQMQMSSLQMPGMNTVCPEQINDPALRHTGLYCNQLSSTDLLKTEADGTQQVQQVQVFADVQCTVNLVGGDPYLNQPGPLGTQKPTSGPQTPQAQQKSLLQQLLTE
The nature of test [24]: VP16 transactivation inhibitors, counter-screen for SRC1 inhibitor project, cell-based, luminescence, high throughput (AID 588824; in the data active means inhibition above about 25%). Particulars: cell-based VP16 transactivation luciferase luminescence; at 3.6 µM; active compounds read high.
For test [25], the target named is Photoreceptor-specific nuclear receptor (Homo sapiens) (UniProt Q9Y5X4). In words: NR2E3 agonist confirmation in cells, cell-based, luminescence, CHO-S two-hybrid (AID 624378;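 active means average inhibition above a cutoff equal to the mean inhibition of all tested compounds plus one SD, cut at about 70% in these data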;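 further: 0% = DMSO in NR2E3 cells and 100% = DMSO in cells lacking NR2E3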). Particulars: CHO-S mammalian two-hybrid NR2E3-NCOR, luciferase luminescence; at 3.98 µM; active compounds read high.
Sequence of Photoreceptor-specific nuclear receptor (Homo sapiens) (Q9Y5X4 whole entry, looked up, the tested form may be a part): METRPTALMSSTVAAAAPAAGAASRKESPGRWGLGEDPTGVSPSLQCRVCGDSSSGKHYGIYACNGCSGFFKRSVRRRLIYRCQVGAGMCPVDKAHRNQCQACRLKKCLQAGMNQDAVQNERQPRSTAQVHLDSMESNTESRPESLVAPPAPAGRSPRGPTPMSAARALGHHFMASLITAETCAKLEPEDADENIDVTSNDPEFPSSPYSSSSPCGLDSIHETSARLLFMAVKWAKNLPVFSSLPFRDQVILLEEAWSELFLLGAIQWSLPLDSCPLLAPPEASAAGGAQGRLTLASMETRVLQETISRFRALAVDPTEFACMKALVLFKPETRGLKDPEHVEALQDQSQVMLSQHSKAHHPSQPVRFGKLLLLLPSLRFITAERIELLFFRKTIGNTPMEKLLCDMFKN
Test [26] can be described thus: GAL4-VP16 reporter modulators, confirmation, counter-screen for NR2E3 agonist project, cell-based, luminescence, CHO-S, high throughput (AID 624379;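 active means mean inhibition above a cutoff equal to the average over all tested compounds plus one standard deviation, cut at about 70% in these data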;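 further: 0% = DMSO with VP16-transfected cells and 100% = DMSO with cells lacking VP16; higher means less reporter light so more repression of VP16 activity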). To be noted: CHO-S GAL4-VP16 luciferase reporter, at 3.98 µM, active compounds read high.
The nature of test [27]: StAR promoter reporter inhibitors, counter-screen for LRH-1 inverse agonist project, cell-based, luminescence, high throughput (AID 651611; in the data active means inhibition above about 28%). To be noted: StAR promoter luciferase reporter counterscreen, at 3.6 µM, active compounds read high.
Test [28] has as its target Nuclear receptor subfamily 5 group A member 2 (Homo sapiens) (UniProt O00482). In words: LRH-1 (NR5A2) inverse agonists, retest, confirmation, cell-based, luminescence (AID 651613; in the data active means inhibition above about 42%;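 further: HEK293T cells co-transfected with LRH-1 and StAR promoter luciferase reporter; 0% = vehicle wells and 100% = parental cells lacking receptor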). Particulars: cell-based LRH-1 luciferase reporter, inverse agonism; at 3.6 µM; active compounds read high.
For test [29], the target named is Steroidogenic factor 1 (Homo sapiens) (UniProt Q13285). In words: SF1 (NR5A1) inverse agonists, counter-screen for LRH-1 inverse agonist project, cell-based, luminescence, high throughput (AID 651614; in the data active means inhibition above about 44%;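 further: cells cotransfected with StAR promoter reporter and SF1 expression vector; 0% = vehicle on cells with receptor and 100% = vehicle on cells lacking receptor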). To be noted: cell-based SF1 luciferase reporter, at 3.6 µM, active compounds read high.
Sequence of Steroidogenic factor 1 (Homo sapiens) (Q13285 whole entry, looked up, the tested form may be a part): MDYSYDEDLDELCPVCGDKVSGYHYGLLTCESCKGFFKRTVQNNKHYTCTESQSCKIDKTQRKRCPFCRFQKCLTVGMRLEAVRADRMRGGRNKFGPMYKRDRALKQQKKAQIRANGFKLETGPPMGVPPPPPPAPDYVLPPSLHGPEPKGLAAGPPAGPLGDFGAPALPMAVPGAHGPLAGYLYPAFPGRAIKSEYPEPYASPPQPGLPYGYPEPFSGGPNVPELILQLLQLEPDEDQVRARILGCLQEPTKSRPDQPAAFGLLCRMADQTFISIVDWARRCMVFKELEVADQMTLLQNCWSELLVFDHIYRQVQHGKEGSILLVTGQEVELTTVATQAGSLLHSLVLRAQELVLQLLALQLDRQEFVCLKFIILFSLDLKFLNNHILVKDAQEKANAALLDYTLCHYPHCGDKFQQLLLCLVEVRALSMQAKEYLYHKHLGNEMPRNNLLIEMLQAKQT
The nature of test [30]: VP16 transactivation reporter inhibitors, counter-screen for LRH-1 inverse agonist project, cell-based, luminescence, high throughput (AID 651615; in the data active means inhibition above about 33%). To be noted: Gal4-VP16 luciferase reporter cells, at 3.6 µM, active compounds read high.
Test [31] can be described thus: Gal4-VP16 luciferase reporter inhibitors, counter-screen for COUP-TFII antagonist project, cell-based, luminescence, HEK293 (AID 687007; in the data active means inhibition above about 13%). Particulars: at 8.5 µM, active compounds read high.
The target in test [32] is COUP transcription factor 2 (Homo sapiens) (UniProt P24468). In words: NR2F2 transcriptional activity inhibitors, confirmation, cell-based, luciferase reporter, HEK293, triplicate (AID 687008;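 active means mean inhibition over three repeats above a set limit taken from the earlier primary screen, cut at about 38% in these data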;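 further: 100% = cells given the luciferase reporter alone without the COUP-TF2 vector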). To be noted: HEK293 NGFI-A luciferase reporter, luminescence; at 8.5 µM; active compounds read high.
Sequence of COUP transcription factor 2 (Homo sapiens) (P24468 whole entry, looked up): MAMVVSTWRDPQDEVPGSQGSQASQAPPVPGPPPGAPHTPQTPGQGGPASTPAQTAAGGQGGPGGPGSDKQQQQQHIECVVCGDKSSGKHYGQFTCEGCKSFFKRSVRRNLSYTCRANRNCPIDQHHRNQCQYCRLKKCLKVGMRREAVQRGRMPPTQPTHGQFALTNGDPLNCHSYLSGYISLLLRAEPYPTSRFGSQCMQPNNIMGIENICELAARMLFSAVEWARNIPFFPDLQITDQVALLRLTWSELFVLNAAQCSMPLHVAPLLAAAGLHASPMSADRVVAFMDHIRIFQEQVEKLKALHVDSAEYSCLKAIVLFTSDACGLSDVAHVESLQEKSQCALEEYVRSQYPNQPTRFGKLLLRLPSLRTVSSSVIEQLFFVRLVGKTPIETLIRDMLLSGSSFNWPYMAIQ

A number with no mark means an inactive call. This is one part of the list. The source made the active and inactive calls.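 How the source made its calls, unless noted: active means inhibition above the mean of solvent-only control wells plus 3 SD, cutoff set per campaign (cut at about 13% in these data); inactive means the rest.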

Sequence of Oxysterols receptor LXR-beta (Homo sapiens) (P55055 whole entry, looked up, the tested form may be a part): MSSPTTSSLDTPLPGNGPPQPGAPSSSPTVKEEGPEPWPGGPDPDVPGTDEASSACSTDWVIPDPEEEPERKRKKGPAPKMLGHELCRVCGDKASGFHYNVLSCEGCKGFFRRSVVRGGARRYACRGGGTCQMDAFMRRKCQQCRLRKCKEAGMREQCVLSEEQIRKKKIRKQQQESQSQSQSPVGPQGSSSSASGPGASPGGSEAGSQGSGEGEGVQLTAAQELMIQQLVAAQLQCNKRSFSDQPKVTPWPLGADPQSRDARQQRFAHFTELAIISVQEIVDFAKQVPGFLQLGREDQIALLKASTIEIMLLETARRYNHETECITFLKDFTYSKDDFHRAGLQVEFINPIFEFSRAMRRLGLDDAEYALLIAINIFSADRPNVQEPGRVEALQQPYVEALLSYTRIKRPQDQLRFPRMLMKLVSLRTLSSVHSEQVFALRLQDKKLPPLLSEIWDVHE
Sequence of Nuclear receptor subfamily 5 group A member 2 (Homo sapiens) (O00482 whole entry, looked up): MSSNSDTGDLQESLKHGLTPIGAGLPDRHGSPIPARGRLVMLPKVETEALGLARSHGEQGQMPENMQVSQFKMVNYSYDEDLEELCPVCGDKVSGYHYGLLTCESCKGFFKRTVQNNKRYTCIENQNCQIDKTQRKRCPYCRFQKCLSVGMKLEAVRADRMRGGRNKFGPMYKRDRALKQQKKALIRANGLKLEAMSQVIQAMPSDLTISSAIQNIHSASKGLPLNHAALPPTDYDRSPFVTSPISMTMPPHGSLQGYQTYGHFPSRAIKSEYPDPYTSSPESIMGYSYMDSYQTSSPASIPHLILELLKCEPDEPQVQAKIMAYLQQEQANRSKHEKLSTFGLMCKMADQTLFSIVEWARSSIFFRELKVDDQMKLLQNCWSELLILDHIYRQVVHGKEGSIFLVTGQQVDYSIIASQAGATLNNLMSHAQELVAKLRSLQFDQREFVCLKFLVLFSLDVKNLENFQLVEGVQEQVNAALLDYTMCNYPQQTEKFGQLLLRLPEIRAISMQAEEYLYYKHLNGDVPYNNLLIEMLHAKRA

As a reminder, the inhibition is the drop in the measured response relative to a control, in per cent. Turning to `c1ccc(-c2noc(-c3cccs3)n2)nc1`, the inhibition in test [1] was 27.6%; in [2], -12.9%; in [3], -54.9%.

Take `COc1ccc(C2=Nc3cc(C)ccc3OC2)cc1`: the inhibition in [1] is 19.3%; in [2], -18.5%; in [3], -114%.

`Cc1ccc(Nc2ccccc2N)cc1`: the inhibition in test [1] is 24.3%; in test [2], 22.9% (active); in test [3] it was 6.8%; in [4], 53.1% (active).

`O=C1NC(Nc2nc3ccccc3s2)(C(F)(F)F)C(=O)N1C1CCCCC1` (stereo unspecified): the results for the inhibition in test [1], in test [2] and in test [3] were 51.1% (active), 21.2% (active) and -9.63%, respectively.

Take `Cc1ccc2nc(-c3ccc(NC(=O)CN(C)S(=O)(=O)c4ccccc4)cc3)sc2c1`: the inhibition was 20.1% in test [1], -18.5% in [2] and -90.5% in test [3].

With `O=C(Nc1ccc(-c2nnc(-c3ccccc3)o2)cc1)C1CCCO1` (stereo unspecified), the activation (% of control) in test [5] is 207% (active); in [6], 122%; in [7], 123% (active). The figures for the activation in test [8] and in [9] were 15.9% (active) and 0.9%, respectively.

Turning to `CN(C)S(=O)(=O)c1ccc(NC(=O)COC(=O)c2n[nH]c3ccccc23)cc1`, the inhibition in test [1] is 38.2%; in test [2], 1.2%; in test [3], 8.4%; in test [13], -6.29%; in [15], -4.93%; in test [16] it was 16%. In addition, the activation in test [10] was -2.42%; in test [11] it was -36%; in test [12], -29.4%; in test [14] it was 4.88%.

For the compound `COc1ccc(NS(=O)(=O)c2ccc(NC(C)=O)cc2)cc1OC`, the values for the inhibition in test [1], in [2] and in [3] were 26.4%, 5.93% and 17.1% (active), respectively.

Consider `Cc1cccc(-n2c(O)c(C=Nc3ccccc3N)c(=O)[nH]c2=O)c1`, for which the activation (% of control) was 127% in [5], 118% in [6] and 103% in test [7]. Further, the activation was 8.36% in test [8] and 0.33% in test [9].

On to `COc1cccc(/C=C/c2ccc3ccccc3n2)c1OC(C)=O`, for which the results for the inhibition in test [1], in [2] and in test [3] were 25.2%, 32.1% (active) and -9.23%, respectively.

As for `CCN1/C(=C\c2ccc3ccccc3[n+]2CC)Sc2cc(C)ccc21`, the inhibition was 86.2% (active) in [1]; 33.4% (active) in test [2]; 19% (active) in [3]; 2.61% in [17]; 34.1% (active) in test [18]; 5.58% (active) in test [19]. Besides, the inhibition in [20] was 16.1%; in test [21], 35.8%; in test [22], 70.5% (active); in [23], 32.7%; in [24], 67.9% (active); in test [25] it was 98.3% (active). Moreover, the inhibition in test [26] was 87.5% (active); in [27], 59.5% (active); in test [28], 107% (active); in test [29], 86.4% (active); in test [30], 83.4% (active); in test [31], 10.8%. Also, the inhibition in test [32] was 66.5% (active).

For the origin of these results see PubChem BioAssay.
